L major viab = inhibitors of Leishmania major promastigote growth. inhibition, % at 10 µM. Leishmania major promastigotes, resazurin fluorescence viability. 200,000 tested, 9% active; in the data active = inhibition above about 50%;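 note: promastigotes grown with compound for 44 hours at 28 °C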
Calpain2 inh = blocks pig calpain II enzyme activity; purified calpain II, fluorogenic peptide substrate, 30 min; inhibition, % at 16 µM; 220,000 tested, 0.37% active;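 active = inhibition above about 50%, limit read from the data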
WT yeast gro inh = growth inhibition of WT yeast, mitochondrial fusion screen | 190,000 tested, 2.1% active | mitochondrial fusion phenotypic screen, WT strain | inhibition, % at 10 µM; in the data active = inhibition above about 58%; tested in S. cerevisiae
Cl transport mod = modulators of human KCC2 chloride dependent transport. 190,000 tested, 2.2% active. B-score of Tl+ flux slope (higher = more flux/activation; lower = inhibition) at 10 µM. KCC2 cells, thallium flux FluoZin-2 fluorescence. Q9H2X9. AID 1456;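 active = thallium flux slope and its plate-corrected score both differing from the plate sample mean at a set confidence after two filtering rounds, in either direction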;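 note: slope of fluorescence scaled to starting intensity during 10 to 20 s after thallium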
ROMK primary = modulates human ROMK potassium channel activity | Tet-inducible ROMK, thallium flux fluorescence; actives lie on both sides | 130,000 tested, 2% active | AID 1918 | P48048 | B-score at 10 µM;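 active = signal ratio slope over the read window, or its plate-corrected B-score, at least 3 SD from the plate mean, either direction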;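 note: B-score of the F/F0 ratio slope over 7 to 12 s after thallium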
Target sequence (P48048 whole entry, looked up): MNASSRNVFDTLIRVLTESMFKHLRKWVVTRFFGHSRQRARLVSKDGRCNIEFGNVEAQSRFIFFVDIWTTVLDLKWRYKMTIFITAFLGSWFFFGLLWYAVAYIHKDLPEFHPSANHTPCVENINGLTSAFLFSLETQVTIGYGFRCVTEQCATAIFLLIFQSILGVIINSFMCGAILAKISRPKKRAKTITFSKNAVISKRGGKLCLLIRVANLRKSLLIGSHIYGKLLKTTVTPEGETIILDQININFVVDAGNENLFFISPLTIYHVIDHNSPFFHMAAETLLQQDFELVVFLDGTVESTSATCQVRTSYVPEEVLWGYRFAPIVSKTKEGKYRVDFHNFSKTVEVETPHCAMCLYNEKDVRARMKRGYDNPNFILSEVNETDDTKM
KCC2 sec1 = confirmation of human KCC2 transport modulators. normalised thallium flux (F/F0 slope) at 10 µM. HEK293-KCC2, thallium flux, FluoZin2 fluorescence; active compounds read high. shares compounds with Cl transport mod. 3,700 tested, 15% active. AID 1713;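 active = thallium flux slope above the same plate's solvent-only control mean plus 3 SD; inconclusive = the two replicate wells disagree; inactive = no significant difference from solvent-only control wells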
KCC2 bumet counter = thallium flux persisting under bumetanide in KCC2 cells, counter-screen secondary assay. shares compounds with Cl transport mod. HEK293-KCC2 + bumetanide/ouabain, thallium flux FluoZin2; active compounds read high. normalized thallium flux at 10 µM. 3,700 tested, 49% active. AID 1714;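 active = thallium entry rate above the same plate's blocked-transporter control wells by more than 3 SD; inconclusive = the two repeat wells disagree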;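 note: raw slope of fluorescence over initial fluorescence between 10 and 20 s after thallium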
KCC2 secondary2 = confirmation of human KCC2 transport modulators. shares compounds with Cl transport mod. HEK293-KCC2, thallium flux FluoZin2 fluorescence; actives lie on both sides; F/F0 rise rate, 10–20 s post-thallium. normalized thallium flux at 10 µM. 3,700 tested, 23% active. AID 1715;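 active = thallium flux slope more than 3 SD above or below the plate's solvent-only control mean, mostly below; inconclusive = the two repeat wells disagreed; inactive = no significant shift from solvent-only controls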;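 note: raw slope with 0.1% DMSO as baseline and bumetanide as block control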
HEK counter1 = acts in parental HEK cells, KCC2 counter-screen; shares compounds with Cl transport mod; AID 1716; HEK293 parental cells, thallium flux FluoZin2, ouabain; baseline-ratio fluorescence slope, 10–20 s after thallium; 3,700 tested, 46% active; thallium flux rate (normalised fluorescence) at 10 µM;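 active = thallium flux rate significantly above the same plate's solvent-only control wells, beyond their mean plus 3 SD; inconclusive = the two replicate wells gave conflicting results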
KCC2 ouabain = modulates human KCC2 on retest with ouabain; raw Tl+ flux slope (below DMSO = inhibition, above = activation) at 10 µM; shares compounds with Cl transport mod; HEK293-KCC2, thallium flux FluoZin2 fluorescence; bidirectional: low = inhibitor, high = activator; 3,700 tested, 48% active;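 active = thallium flux slope beyond 3 SD from same-plate DMSO control mean in most replicates, usually higher, sometimes lower; inconclusive = repeat tests gave conflicting results; inactive = no significant difference from controls in most replicates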;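 note: slope of initial-normalized fluorescence between seconds 10 and 20 after thallium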
HEK293 Tl flux2 = acts in parental HEK cells, second KCC2 counter-screen; HEK293 parental, thallium flux FluoZin-2 fluorescence slope; shares compounds with Cl transport mod; 3,700 tested, 33% active; thallium flux slope at 10 µM;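 active = thallium flux slope above the same plate's solvent-control mean plus 3 SD in both duplicate wells; inconclusive = duplicate wells that disagreed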;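 note: run without ouabain in cells lacking the KCC2 cotransporter; slope of fluorescence scaled to its starting value between 10 and 20 s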
The depositor's hits bear a star; ? = inconclusive; / = no result shown. The list is not random: actives were taken first. Their share in the collection is about 12%.

SMILES	L major viab	Calpain2 inh	WT yeast gro inh	Cl transport mod	ROMK primary	KCC2 sec1	KCC2 bumet counter	KCC2 secondary2	HEK counter1	KCC2 ouabain	HEK293 Tl flux2
Cc1ccc(-n2cnc3sc(C)c(C)c3c2=O)cc1	-1	8	6	0.54	-0.74	/	/	/	/	/	/
Cc1cc(C(=O)CCC(=O)N2CCN(S(=O)(=O)c3cccs3)CC2)c(C)s1	88*	-1	0	-5*	/	0.0061	0.004	?	?	0.016	0.0091
COc1ccccc1-c1nnc(SCC(=O)OC(C)C)o1	-8	15	8	/	0.46	/	/	/	/	/	/
COCCNc1oc(-c2ccccc2Cl)nc1C#N	-5	-31	4	-3.8*	/	0.0078	0.0055	0.03	0.0068	0.02	0.0089
CN(C)c1ccc(/C=N/N2C(=N)N(c3ccccc3)C(=S)C2=Nc2ccccc2)cc1	1	/	/	0.13	-0.37	/	/	/	/	/	/
Cc1nc(Nc2ccc3c(c2)OCCO3)c2c(C)c(C)sc2n1	0	0	1	7.1*	-0.96	0.0056	0.021*	0.039*	0.019*	0.031*	0.021*
CC1=NN(Cc2ccccc2)C(=O)/C1=C\c1ccc(N(C)C)cc1	-1	-18	10	/	/	/	/	/	/	/	/
CC(=O)N1c2c(ccc3ccccc23)C(C)CC12CCCCC2 (configuration not stated)	0	18	49	/	-1.9	/	/	/	/	/	/
Cc1ccccc1NC(=S)N(CCN1CCOCC1)Cc1ccccc1F	17	-2	6	0.11	1.4	/	/	/	/	/	/
COc1cc(NC(=S)NC(=O)c2ccco2)ccc1NC(=O)C(C)C	86*	7	-7	5.2*	-1.1	0.0099	0.012*	0.031	0.012*	?	0.011
O=C(NC(=S)Nc1nc(-c2ccc(Br)cc2)cs1)c1cccnc1	-3	-4	12	-0.098	0.37	/	/	/	/	/	/
CN(C)S(=O)(=O)c1ccc(Cl)c(NC(=O)CN2CCCCCC2)c1	4	-12	-10	-0.33	0.055	/	/	/	/	/	/
O=C(NC(=O)c1ccccc1O)c1ccc2c(c1)CCO2	/	-19	/	0.0084	/	/	/	/	/	/	/
FC(F)Sc1nc2ccccc2[nH]1	/	-5	/	50*	0.57	0.026*	0.11*	0.048*	0.05*	0.051*	0.024*
CC1Cc2ccccc2N1C(=O)c1ccc(N2CCCC2)c([N+](=O)[O-])c1 (configuration not stated)	12	33	19	-6.5*	/	0.0068	0.0047	0.02*	0.0071	0.013*	0.01
CC(C)c1ccc(OCC(=O)Nc2cccc(C(=O)Nc3ccccc3C(=O)O)c2)cc1	-6	-46	11	-5*	0.055	0.0082	0.0055	0.033	0.0057*	0.016*	0.0097
CCOC(=O)c1c(C)[nH]c(C)c1C(=O)CSc1nc2ccccc2c(=O)n1-c1ccc(CC)cc1	13	-38	21	4*	0.91	0.0099	0.015*	0.034	?	0.024	?
COc1ccc(C)cc1NC(=O)CN(C)S(=O)(=O)c1cnc[nH]1	-1	-60	1	/	0.12	0.01	0.0072	0.035	0.0077	0.023	?
N#Cc1c(NC(=O)CSc2nc(N)cc(=O)[nH]2)sc2c1CCCCCC2	-1	-54	-2	/	/	0.0062	0.0049	0.027*	0.0075	?	0.0098
CC(NC(=O)COC(=O)c1ccccc1Nc1ccccc1)c1ccccc1 (configuration not stated)	4	-9	9	0.59	/	/	/	/	/	/	/
CC(C)Oc1ccc(NC(=O)c2ccncc2)cc1	-2	-3	21	0.27	-0.91	/	/	/	/	/	/
Cc1ccc(/C=C2\SC(=S)N(c3c(C)n(C)n(-c4ccccc4)c3=O)C2=O)cc1	1	-41	26	-3.9*	-0.28	0.011	?	0.025*	0.0043	0.014*	0.012
Cc1ccc(-n2nc(C)cc2NC(=O)c2ccc(C)s2)cc1	39	27	-4	0.48	0.8	/	/	/	/	/	/
Cc1nn(Cc2nnc(SCC(=O)Nc3ccc(Cl)cc3)n2C)c(C)c1[N+](=O)[O-]	/	-14	/	-0.49	-0.12	/	/	/	/	/	/
O=C(CSc1nnc(Cc2ccccc2)o1)c1ccccc1	-6	-19	6	-4.4*	-0.99	0.0051	?	0.024*	0.0073	?	0.011
SMILES	L major viab	Calpain2 inh	WT yeast gro inh	Cl transport mod	ROMK primary	KCC2 sec1	KCC2 bumet counter	KCC2 secondary2	HEK counter1	KCC2 ouabain	HEK293 Tl flux2
Cc1cc(NC(=O)CCC(=O)N(c2ccc(F)cc2)C(C(=O)NC2CCCC2)c2ccncc2)no1 (configuration not stated)	-1	-14	9	-0.48	/	/	/	/	/	/	/
COc1ccc(S(=O)(=O)N2CC(C)N(S(=O)(=O)c3ccc(OC)cc3)CC2C)cc1 (configuration not stated)	/	/	9	/	/	/	/	/	/	/	/
O=C(c1ccccc1Sc1cccc2ccccc12)N1CCOCC1	27	13	-9	0.47	-1.6	/	/	/	/	/	/
S=c1nc(SCc2ccccc2)[nH]c2ccccc12	2	-15	62*	120*	/	0.019*	0.098*	0.1*	0.11*	0.095*	0.1*
CN(Cc1ccccc1)c1oc(COc2ccccc2F)nc1C#N	3	15	-9	/	/	0.0083	0.0049	0.032	0.0067	?	0.011
CC(C)=CCN1CCN(Cc2nc(-c3ccccc3)cs2)CC1CCO (configuration not stated)	70*	9	5	/	-0.57	/	/	/	/	/	/
N#C/C(=C/c1ccc(N2CCCCCC2)o1)c1ccc(F)cc1	27	16	16	/	/	0.015	?	0.028	?	0.013*	0.0094
COc1ccc(/C=N/NC(=O)Nc2cccc3nsnc23)cc1	-2	-141	2	0.5	/	/	/	/	/	/	/
